Reference: PubChem BioAssay (EPA / NIEHS)
Where “and” joins values, the source holds several entries; their conditions need not be identical. Equal values may be shown once. More than one record can exist for a structure, and the calls need not agree. Calls of active or inactive are those of the source. Rule for the calls: active = hit-call score of the fitted dose curve at least 0.9, where 1 is the maximum; inactive = score below 0.9.

Legend:
[1] = BSK_CASM3C_SRB: Viability Assessment in the BioMAP Diversity Plus: CASM3C Assay (AID 2283050); settings: primary human coronary artery smooth muscle cells;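 note: cells exposed to compound for 24 h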
[2] = read-out: Thrombomodulin, THBD (gene 7056); experiment: BSK_CASM3C_Thrombomodulin: BioMAP Diversity Plus: CASM3C Assay for Thrombomodulin Biomarker Activity (AID 2283051); settings: primary human coronary artery smooth muscle cells; actives raise or lower the signal;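 note: thrombomodulin protein level measured by ELISA 24 h after dosing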
[3] = read-out: Tissue Factor, F3 (gene 2152); experiment: BSK_CASM3C_TissueFactor: BioMAP Diversity Plus: CASM3C Assay for Tissue Factor Biomarker Activity (AID 2283052); settings: primary human coronary artery smooth muscle cells; actives raise or lower the signal;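 note: cell surface tissue factor protein level read by ELISA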
[4] = read-out: Interferon-gamma inducible Protein 10 (IP10), CXCL10 (gene 3627); experiment: BSK_hDFCGF_IP10: BioMAP Diversity Plus: hDFCGF Assay for Interferon-gamma inducible Protein 10 (IP10) Biomarker Activity (AID 2283053); settings: primary human foreskin fibroblasts; actives raise or lower the signal
Procedure, shortened: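 ELISA quantification of IP-10 after a 24 h chemical exposure of human dermal foreskin fibroblast primary cultures. Both increases and decreases versus DMSO fitted.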

[5] = read-out: Urokinase-type plasminogen activator receptor (uPAR), PLAUR (gene 5329); experiment: BSK_CASM3C_uPAR: BioMAP Diversity Plus: CASM3C Assay for Urokinase-type plasminogen activator receptor (uPAR) Biomarker Activity (AID 2283054); settings: primary human coronary artery smooth muscle cells; actives raise or lower the signal;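 note: cell-surface uPAR protein level quantified by ELISA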
[6] = read-out: Vascular cell adhesion molecule 1 (VCAM1), VCAM1 (gene 7412); experiment: BSK_CASM3C_VCAM1: BioMAP Diversity Plus: CASM3C Assay for Vascular cell adhesion molecule 1 (VCAM1) Biomarker Activity (AID 2283055); settings: primary human coronary artery smooth muscle cells; actives raise or lower the signal;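 note: VCAM-1 protein level quantified by ELISA on the cells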
[7] = read-out: Collagen III, COL3A1 (gene 1281); experiment: BSK_hDFCGF_CollagenIII: BioMAP Diversity Plus: hDFCGF Assay for Collagen III Biomarker Activity (AID 2283056); settings: primary human foreskin fibroblasts; actives raise or lower the signal
Procedure, shortened: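 Cells: human foreskin fibroblasts, primary. Dosing followed by 24 h incubation, then ELISA for collagen III. Both increases and decreases scored relative to DMSO.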

[8] = read-out: Epidermal growth factor receptor (EGFR), EGFR (gene 1956); experiment: BSK_hDFCGF_EGFR: BioMAP Diversity Plus: hDFCGF Assay for Epidermal growth factor receptor (EGFR) Biomarker Activity (AID 2283057); settings: primary human foreskin fibroblasts; actives raise or lower the signal
Procedure, shortened: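 EGFR levels by ELISA in human dermal fibroblast cultures, 24 h post-treatment, fitted bidirectionally versus DMSO. Parallel wells stained with sulforhodamine B to detect overt cytotoxicity.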

[9] = read-out: Interleukin-8 (IL8), CXCL8 (gene 3576); experiment: BSK_hDFCGF_IL8: BioMAP Diversity Plus: hDFCGF Assay for Interleukin-8 (IL8) Biomarker Activity (AID 2283058); settings: primary human foreskin fibroblasts; actives raise or lower the signal
Procedure, shortened: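 IL-8 levels from compound-treated primary human fibroblasts were read by ELISA at 24 h, with DMSO serving as baseline for bidirectional fitting.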

[10] = BSK_hDFCGF_Proliferation: Cell Proliferation Assessment in the BioMAP Diversity Plus: hDFCGF Assay (AID 2283059); settings: primary human foreskin fibroblasts;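 note: curves fitted for both rise and fall of signal versus DMSO baseline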
Procedure, shortened: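 This proliferation readout used SRB total-protein staining of human foreskin fibroblasts […], normalized to DMSO with bidirectional curve fitting.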

[11] = read-out: Macrophage colony-stimulating factor (MCSF), CSF1 (gene 1435); experiment: BSK_hDFCGF_MCSF: BioMAP Diversity Plus: hDFCGF Assay for Macrophage colony-stimulating factor (MCSF) Biomarker Activity (AID 2283060); settings: primary human foreskin fibroblasts; actives raise or lower the signal
Procedure, shortened: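 M-CSF levels, determined by ELISA, are taken at 24 h after dosing human skin fibroblasts. Responses in either direction are fitted with DMSO serving as the baseline.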

[12] = BSK_hDFCGF_SRB: Viability Assessment in the BioMAP Diversity Plus: hDFCGF Assay (AID 2283061); settings: primary human foreskin fibroblasts;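 note: cells exposed to compound for 24 h before the read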
Procedure, shortened: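 Cells were dosed with test chemical, cultured 24 h, fixed with 10% TCA, then stained with 0.1% SRB and read at 560 nm. The fibroblasts were human foreskin primary cells, and DMSO served as baseline.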

[13] = read-out: TIMP metallopeptidase inhibitor 1 (TIMP1), TIMP1 (gene 7076); experiment: BSK_hDFCGF_TIMP1: BioMAP Diversity Plus: hDFCGF Assay for TIMP metallopeptidase inhibitor 1 (TIMP1) Biomarker Activity (AID 2283062); settings: primary human foreskin fibroblasts; actives raise or lower the signal
Procedure, shortened: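 Fibroblasts from human foreskin are treated with test chemical and harvested at 24 h. TIMP-1 is quantified by ELISA, and gain or loss of signal is scored against DMSO.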

[14] = read-out: Monokine induced gamma interferon (MIG), CXCL9 (gene 4283); experiment: BSK_hDFCGF_MIG: BioMAP Diversity Plus: hDFCGF Assay for Monokine induced gamma interferon (MIG) Biomarker Activity (AID 2283063); settings: primary human foreskin fibroblasts; actives raise or lower the signal
Procedure, shortened: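 MIG signal, determined by ELISA, reflects 24 h chemical exposure of human skin primary fibroblasts. DMSO serves as negative control and baseline.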

[15] = read-out: Matrix Metallopeptidase 1 (MMP1), MMP1 (gene 4312); experiment: BSK_hDFCGF_MMP1: BioMAP Diversity Plus: hDFCGF Assay for Matrix Metallopeptidase 1 (MMP1) Biomarker Activity (AID 2283064); settings: primary human foreskin fibroblasts; actives raise or lower the signal
Procedure, shortened: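 Human foreskin fibroblasts exposed to chemical for 24 h; MMP1 detected by ELISA, with DMSO as baseline for bidirectional fitting.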

[16] = read-out: Vascular cell adhesion molecule 1 (VCAM1), VCAM1 (gene 7412); experiment: BSK_hDFCGF_VCAM1: BioMAP Diversity Plus: hDFCGF Assay for Vascular cell adhesion molecule 1 (VCAM1) Biomarker Activity (AID 2283065); settings: primary human foreskin fibroblasts; actives raise or lower the signal;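 for AC50: VCAM-1 protein level quantified by ELISA after 24 h chemical exposure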
Procedure, shortened: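 Cells are dosed, cultured for 24 h, then VCAM-1 is quantified by ELISA; signal increases and decreases are both fitted relative to DMSO.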

[17] = read-out: Plasminogen activator inhibitor-1 (PAI1), SERPINE1 (gene 5054); experiment: BSK_hDFCGF_PAI1: BioMAP Diversity Plus: hDFCGF Assay for Plasminogen activator inhibitor-1 (PAI1) Biomarker Activity (AID 2283066); settings: primary human foreskin fibroblasts; actives raise or lower the signal
Procedure, shortened: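 PAI-1 levels in human dermal foreskin fibroblasts were quantified by ELISA 24 h after dosing, with gain or loss analysed against DMSO. Overt cytotoxicity was checked by sulforhodamine B total-protein staining in parallel cultures.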

[18] = read-out: Intercellular Adhesion Molecule 1 (ICAM1), ICAM1 (gene 3383); experiment: BSK_KF3CT_ICAM1: BioMAP Diversity Plus: KF3CT Assay for Intercellular Adhesion Molecule 1 (ICAM1) Biomarker Activity (AID 2283067); settings: primary human keratinocytes with fibroblasts; actives raise or lower the signal
Procedure, shortened: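 Dose the keratinocyte/fibroblast co-culture, wait 24 h, measure ICAM-1 by ELISA, then fit increases or decreases against DMSO. Cytotoxicity is checked in parallel cultures by SRB total-protein staining.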

[19] = read-out: Interferon-gamma inducible Protein 10 (IP10), CXCL10 (gene 3627); experiment: BSK_KF3CT_IP10: BioMAP Diversity Plus: KF3CT Assay for Interferon-gamma inducible Protein 10 (IP10) Biomarker Activity (AID 2283068); settings: primary human keratinocytes with fibroblasts; actives raise or lower the signal
Procedure, shortened: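 Signal is secreted/surface IP-10 by ELISA in a human primary skin co-culture of keratinocytes and foreskin fibroblasts, taken 24 h post-dosing; DMSO served as negative control.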

[20] = BSK_KF3CT_SRB: Viability Assessment in the BioMAP Diversity Plus: KF3CT Assay (AID 2283069); settings: primary human keratinocytes with fibroblasts;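 note: fitted for both signal gain and loss against DMSO baseline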
Procedure, shortened: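 Overt cytotoxicity is assessed as total protein by sulforhodamine B staining in parallel human skin co-cultures at 24 h after dosing. DMSO serves as negative control and baseline.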

Measured: AC50

FC(F)(F)C(F)(C(F)(F)F)C(F)(F)C(F)(F)CC1CO1 (centres undefined)
not listed: [20]
inactive: all other assays above

OCC(F)(F)OC(F)(F)C(F)(F)OC(F)(F)C(F)(F)OC(F)(F)CO
active: [4] 26.5 µM and 24.2 µM | [7] 14.9 µM | [10] 4.15 µM and 36.9 µM | [11] 14 µM | [12] 5.95 µM | [14] 16.8 µM and 23.2 µM | [15] 10.5 µM and 8.39 µM | [16] 13.4 µM and 8.26 µM
inactive: [1] | [2] | [3] | [5] | [6] | [7] | [8] | [9] | [11] | [12] | [13] | [17] | [18] | [19]

COC(=O)C(F)(F)C(F)(F)OC(F)(C(F)(F)F)C(F)(F)OC(F)=C(F)F (centres undefined)
active: [4] 5.35 µM and 2.92 µM | [10] 5.81 µM | [16] 2.13 µM and 2.85 µM
inactive: [1] | [2] | [3] | [5] | [6] | [7] | [8] | [9] | [10] | [11] | [12] | [13] | [14] | [15] | [17] | [18] | [19] | [20]

OCC(F)(F)OC(F)(F)C(F)(F)OC(F)(F)C(F)(F)OC(F)(F)F
inactive: [2] | [3] | [4] | [5] | [6] | [7] | [8] | [9] | [11] | [12] | [13] | [15] | [17]
active: [1] 32.9 µM and 44.3 µM | [6] 30 µM | [10] 11.6 µM and 15.8 µM | [14] 16 µM and 14.7 µM | [18] 48.3 µM and 46.3 µM | [19] 53.8 µM and 53.2 µM

CCOP(=S)(NC(C)C)Oc1ccccc1C(=O)OC(C)C (centres undefined)
active: [17] 0.257 µM
not listed: [20]
inactive: all other assays above

[N-]=[N+]=[N-]
not listed: [20]
inactive: all other assays above
